# Columns and labels:
# Experiment in all cases: DAPPL (digital affinity profiling via proximity ligation, sequencing); 10 mM Tris-HCl pH 7.5, 50 mM NaCl, 1 mM DTT, 4% glycerol, room temperature, 30 min; GST-TFs on glutathione beads, 16-mer random dsDNA library, 0.1% formaldehyde crosslink after washing; high values mean tight binding
# FEV = molecular target: T1, FEV (Homo sapiens, UniProt Q99581 1-238); details: protein: recombinant; tags: N-terminal GST; dsDNA, one strand shown
# T1 sequence: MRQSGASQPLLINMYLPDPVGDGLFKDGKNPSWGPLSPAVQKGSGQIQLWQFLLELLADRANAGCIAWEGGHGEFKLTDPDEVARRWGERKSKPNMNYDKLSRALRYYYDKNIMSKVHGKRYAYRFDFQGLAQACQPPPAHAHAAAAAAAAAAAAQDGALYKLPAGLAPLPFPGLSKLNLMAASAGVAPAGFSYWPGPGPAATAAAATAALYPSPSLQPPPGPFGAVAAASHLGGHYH
# How it was run: (§1)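 Each value of binding signal is a hexamer's read frequency for a factor divided by the same hexamer's frequency in the tag-only sample. Barcoded, bead-captured GST fusions of human transcription factors made in yeast were pooled with that sample and incubated with 200 nmole of a random double-stranded 16-mer DNA library in Tris/NaCl/DTT/glycerol buffer at room temperature for 30 min. Washing, 0.1% formaldehyde crosslinking, proximity ligation, PCR and Illumina NextSeq500 sequencing followed.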
# ETV5 = ETV5 (Homo sapiens, UniProt P41161 1-510); details: protein: recombinant; tags: N-terminal GST; dsDNA, one strand shown
# How it was run: as §1
# HSF1 = HSF1 (Homo sapiens, UniProt Q00613 1-529); details: protein: recombinant; tags: N-terminal GST; chain copies: 3; dsDNA, one strand shown
# How it was run: as §1
# SPIC = molecular target: T2, SPIC (Homo sapiens, UniProt Q8N5J4 1-248); details: protein: recombinant; tags: N-terminal GST; dsDNA, one strand shown
# T2 sequence: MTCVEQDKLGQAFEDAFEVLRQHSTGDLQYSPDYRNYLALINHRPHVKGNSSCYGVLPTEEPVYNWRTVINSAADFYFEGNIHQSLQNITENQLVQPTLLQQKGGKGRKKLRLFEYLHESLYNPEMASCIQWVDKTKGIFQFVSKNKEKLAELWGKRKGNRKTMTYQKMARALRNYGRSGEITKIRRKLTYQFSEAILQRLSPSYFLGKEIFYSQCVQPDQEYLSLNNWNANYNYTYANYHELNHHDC
# How it was run: as §1
# ELF4 = ELF4 (Homo sapiens, UniProt Q99607 1-663); details: protein: recombinant; tags: N-terminal GST; dsDNA, one strand shown
# How it was run: as §1
# ELK4 = molecular target: T3, ELK4 (Homo sapiens, UniProt P28324-2 1-405); details: protein: recombinant; tags: N-terminal GST; dsDNA, one strand shown
# T3 sequence: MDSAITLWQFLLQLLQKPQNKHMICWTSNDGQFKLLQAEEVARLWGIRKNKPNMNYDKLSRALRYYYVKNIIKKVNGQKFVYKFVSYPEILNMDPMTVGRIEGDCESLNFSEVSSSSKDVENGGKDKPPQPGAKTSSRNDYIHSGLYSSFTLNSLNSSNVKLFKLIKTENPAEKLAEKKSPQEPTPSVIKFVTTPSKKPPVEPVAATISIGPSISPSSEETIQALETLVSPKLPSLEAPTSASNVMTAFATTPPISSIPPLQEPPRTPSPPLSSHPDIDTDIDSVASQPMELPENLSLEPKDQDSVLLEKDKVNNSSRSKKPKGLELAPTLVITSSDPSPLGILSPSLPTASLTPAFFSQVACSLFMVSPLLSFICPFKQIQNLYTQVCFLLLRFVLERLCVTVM
# How it was run: as §1
# ETV2 = molecular target: T4, ETV2 (Homo sapiens, UniProt O00321 1-342); details: protein: recombinant; tags: N-terminal GST; dsDNA, one strand shown
# T4 sequence: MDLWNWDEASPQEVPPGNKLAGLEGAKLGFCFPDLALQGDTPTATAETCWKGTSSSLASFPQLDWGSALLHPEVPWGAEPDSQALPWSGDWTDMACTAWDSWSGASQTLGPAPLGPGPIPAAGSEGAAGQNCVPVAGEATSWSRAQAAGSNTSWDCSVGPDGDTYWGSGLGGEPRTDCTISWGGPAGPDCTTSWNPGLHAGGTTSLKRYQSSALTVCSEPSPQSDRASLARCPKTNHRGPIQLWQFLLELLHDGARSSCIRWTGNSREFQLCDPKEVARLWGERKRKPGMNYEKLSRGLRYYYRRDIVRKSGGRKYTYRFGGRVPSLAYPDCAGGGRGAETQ
# How it was run: as §1
# ELF3 = molecular target: T5, ELF3 (Homo sapiens, UniProt P78545 1-371); details: protein: recombinant; tags: N-terminal GST; dsDNA, one strand shown
# T5 sequence: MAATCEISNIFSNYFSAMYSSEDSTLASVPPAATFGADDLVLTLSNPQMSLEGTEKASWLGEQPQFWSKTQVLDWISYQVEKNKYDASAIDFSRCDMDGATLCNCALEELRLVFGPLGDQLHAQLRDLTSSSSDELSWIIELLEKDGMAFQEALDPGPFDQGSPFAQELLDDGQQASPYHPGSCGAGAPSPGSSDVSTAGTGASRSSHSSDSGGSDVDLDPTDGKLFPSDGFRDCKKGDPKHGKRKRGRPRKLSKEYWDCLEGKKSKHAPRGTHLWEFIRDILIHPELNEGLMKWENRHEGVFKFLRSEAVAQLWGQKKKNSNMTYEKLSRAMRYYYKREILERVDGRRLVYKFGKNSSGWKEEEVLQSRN
# How it was run: as §1
# CRX = CRX (Homo sapiens, UniProt O43186 1-299); details: protein: recombinant; tags: N-terminal GST; dsDNA, one strand shown
# How it was run: as §1
# ETV1 = ETV1 (Homo sapiens, UniProt P50549 1-477); details: protein: recombinant; tags: N-terminal GST; dsDNA, one strand shown
# How it was run: as §1
# ERF = molecular target: T6, ERF (Homo sapiens, UniProt P50548 1-548); details: protein: recombinant; tags: N-terminal GST; dsDNA, one strand shown
# T6 sequence: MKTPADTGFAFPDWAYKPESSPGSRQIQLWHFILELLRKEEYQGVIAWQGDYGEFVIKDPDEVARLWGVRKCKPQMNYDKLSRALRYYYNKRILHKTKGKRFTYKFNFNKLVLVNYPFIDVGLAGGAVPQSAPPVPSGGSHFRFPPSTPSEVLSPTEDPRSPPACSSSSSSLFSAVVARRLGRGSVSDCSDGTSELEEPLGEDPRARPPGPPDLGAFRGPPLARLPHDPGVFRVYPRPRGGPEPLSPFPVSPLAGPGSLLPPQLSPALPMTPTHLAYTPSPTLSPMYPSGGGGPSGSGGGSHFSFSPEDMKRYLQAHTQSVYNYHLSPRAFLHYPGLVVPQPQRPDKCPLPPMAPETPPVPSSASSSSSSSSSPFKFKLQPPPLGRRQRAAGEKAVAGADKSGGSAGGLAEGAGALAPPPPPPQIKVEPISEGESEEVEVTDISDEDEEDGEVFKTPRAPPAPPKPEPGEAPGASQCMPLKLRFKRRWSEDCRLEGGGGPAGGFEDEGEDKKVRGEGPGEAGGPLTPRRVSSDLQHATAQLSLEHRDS
# How it was run: as §1
# ETV3L = molecular target: T7, ETV3L (Homo sapiens, UniProt Q6ZN32 1-361); details: protein: recombinant; tags: N-terminal GST; dsDNA, one strand shown
# T7 sequence: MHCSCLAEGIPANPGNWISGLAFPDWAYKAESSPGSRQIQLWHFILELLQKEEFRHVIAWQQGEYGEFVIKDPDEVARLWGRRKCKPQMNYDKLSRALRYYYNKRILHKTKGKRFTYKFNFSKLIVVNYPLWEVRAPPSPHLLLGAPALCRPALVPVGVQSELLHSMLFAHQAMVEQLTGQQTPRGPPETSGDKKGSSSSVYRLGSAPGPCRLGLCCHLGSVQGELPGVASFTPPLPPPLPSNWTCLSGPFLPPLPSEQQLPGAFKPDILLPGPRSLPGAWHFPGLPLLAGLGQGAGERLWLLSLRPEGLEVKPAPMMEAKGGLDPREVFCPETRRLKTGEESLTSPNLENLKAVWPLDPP
# How it was run: as §1
# ETS2 = molecular target: T8, ETS2 (Homo sapiens, UniProt P15036 1-469); details: protein: recombinant; tags: N-terminal GST; dsDNA, one strand shown
# T8 sequence: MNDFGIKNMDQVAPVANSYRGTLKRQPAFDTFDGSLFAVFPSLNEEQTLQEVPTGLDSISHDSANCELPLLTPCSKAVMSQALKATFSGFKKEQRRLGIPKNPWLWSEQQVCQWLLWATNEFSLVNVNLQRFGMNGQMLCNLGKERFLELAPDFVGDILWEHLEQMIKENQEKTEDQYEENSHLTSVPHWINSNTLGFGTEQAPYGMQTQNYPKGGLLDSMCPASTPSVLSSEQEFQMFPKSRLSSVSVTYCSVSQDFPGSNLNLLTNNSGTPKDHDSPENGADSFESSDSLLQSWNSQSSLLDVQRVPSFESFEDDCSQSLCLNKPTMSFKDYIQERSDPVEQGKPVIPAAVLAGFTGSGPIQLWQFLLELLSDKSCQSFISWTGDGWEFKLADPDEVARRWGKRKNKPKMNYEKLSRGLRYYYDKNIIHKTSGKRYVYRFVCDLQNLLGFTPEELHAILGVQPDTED
# How it was run: as §1
# SPDEF = molecular target: T9, SPDEF (Homo sapiens, UniProt O95238 1-335); details: protein: recombinant; tags: N-terminal GST; dsDNA, one strand shown
# T9 sequence: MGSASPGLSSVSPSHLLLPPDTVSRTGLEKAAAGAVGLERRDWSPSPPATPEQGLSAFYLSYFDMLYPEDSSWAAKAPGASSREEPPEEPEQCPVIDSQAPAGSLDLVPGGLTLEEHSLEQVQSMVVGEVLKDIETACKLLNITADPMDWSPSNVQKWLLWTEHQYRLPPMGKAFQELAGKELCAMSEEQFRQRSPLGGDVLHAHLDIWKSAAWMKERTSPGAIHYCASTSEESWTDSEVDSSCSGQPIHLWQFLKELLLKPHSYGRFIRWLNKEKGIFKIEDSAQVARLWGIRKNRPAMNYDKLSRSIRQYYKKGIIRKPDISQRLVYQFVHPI
# How it was run: as §1
# ETV7 = molecular target: T10, ETV7 (Homo sapiens, UniProt Q9Y603 1-341); details: protein: recombinant; tags: N-terminal GST; dsDNA, one strand shown
# T10 sequence: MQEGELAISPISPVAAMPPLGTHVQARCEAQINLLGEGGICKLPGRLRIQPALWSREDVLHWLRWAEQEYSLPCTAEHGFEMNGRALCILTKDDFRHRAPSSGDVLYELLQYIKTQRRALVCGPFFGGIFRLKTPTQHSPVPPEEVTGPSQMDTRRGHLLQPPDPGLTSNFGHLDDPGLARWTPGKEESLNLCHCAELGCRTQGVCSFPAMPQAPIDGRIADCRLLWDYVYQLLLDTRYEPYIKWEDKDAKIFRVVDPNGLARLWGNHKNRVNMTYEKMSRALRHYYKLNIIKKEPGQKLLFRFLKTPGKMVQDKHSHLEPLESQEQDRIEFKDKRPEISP
# How it was run: as §1
# ELF5 = molecular target: T11, ELF5 (Homo sapiens, UniProt Q9UKW6-2 1-255); details: protein: recombinant; tags: N-terminal GST; dsDNA, one strand shown
# T11 sequence: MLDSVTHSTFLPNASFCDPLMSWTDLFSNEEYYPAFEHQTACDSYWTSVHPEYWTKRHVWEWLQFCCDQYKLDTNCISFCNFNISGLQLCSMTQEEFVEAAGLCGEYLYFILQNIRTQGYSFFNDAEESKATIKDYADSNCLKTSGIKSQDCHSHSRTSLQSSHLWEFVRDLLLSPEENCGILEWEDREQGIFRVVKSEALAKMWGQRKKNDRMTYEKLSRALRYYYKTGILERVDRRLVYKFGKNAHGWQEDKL
# How it was run: as §1
# ETV3 = molecular target: T12, ETV3 (Homo sapiens, UniProt P41162-2 1-143); details: protein: recombinant; tags: N-terminal GST; dsDNA, one strand shown
# T12 sequence: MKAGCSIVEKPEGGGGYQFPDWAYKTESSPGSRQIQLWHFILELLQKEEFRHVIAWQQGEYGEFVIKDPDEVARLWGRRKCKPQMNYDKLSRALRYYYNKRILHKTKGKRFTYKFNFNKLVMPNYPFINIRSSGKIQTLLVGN
# How it was run: as §1
# ETV6 = ETV6 (Homo sapiens, UniProt P41212 1-452); details: protein: recombinant; tags: N-terminal GST; dsDNA, one strand shown
# How it was run: as §1
# ETV1, sequence (P50549 whole entry): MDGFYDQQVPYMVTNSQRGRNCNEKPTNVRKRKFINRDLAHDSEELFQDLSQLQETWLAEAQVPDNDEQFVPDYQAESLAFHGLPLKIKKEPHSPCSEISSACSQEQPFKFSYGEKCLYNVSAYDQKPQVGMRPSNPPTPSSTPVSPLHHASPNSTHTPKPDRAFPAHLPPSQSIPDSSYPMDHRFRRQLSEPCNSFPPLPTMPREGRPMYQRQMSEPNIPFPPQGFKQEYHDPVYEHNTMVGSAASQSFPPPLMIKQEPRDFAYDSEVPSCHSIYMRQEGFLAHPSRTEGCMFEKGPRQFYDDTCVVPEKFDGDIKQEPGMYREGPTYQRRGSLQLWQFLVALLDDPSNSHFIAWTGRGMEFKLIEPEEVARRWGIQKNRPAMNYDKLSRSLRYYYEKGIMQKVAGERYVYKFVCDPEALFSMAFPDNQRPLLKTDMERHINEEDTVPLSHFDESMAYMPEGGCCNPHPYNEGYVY
# HSF1, sequence (Q00613 whole entry): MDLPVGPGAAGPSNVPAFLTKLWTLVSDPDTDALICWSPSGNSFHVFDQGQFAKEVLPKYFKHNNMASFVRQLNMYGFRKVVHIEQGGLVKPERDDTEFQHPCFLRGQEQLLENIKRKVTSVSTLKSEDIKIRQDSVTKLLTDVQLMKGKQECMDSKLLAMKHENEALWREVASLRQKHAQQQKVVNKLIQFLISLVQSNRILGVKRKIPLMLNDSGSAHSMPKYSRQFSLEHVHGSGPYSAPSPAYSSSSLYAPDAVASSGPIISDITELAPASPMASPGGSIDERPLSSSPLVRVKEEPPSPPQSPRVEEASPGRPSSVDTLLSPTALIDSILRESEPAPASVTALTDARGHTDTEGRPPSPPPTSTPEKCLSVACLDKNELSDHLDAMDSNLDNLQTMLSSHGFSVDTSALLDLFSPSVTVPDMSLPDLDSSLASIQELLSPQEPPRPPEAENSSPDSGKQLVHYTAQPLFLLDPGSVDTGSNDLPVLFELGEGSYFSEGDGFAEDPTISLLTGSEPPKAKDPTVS
# CRX, sequence (O43186 whole entry): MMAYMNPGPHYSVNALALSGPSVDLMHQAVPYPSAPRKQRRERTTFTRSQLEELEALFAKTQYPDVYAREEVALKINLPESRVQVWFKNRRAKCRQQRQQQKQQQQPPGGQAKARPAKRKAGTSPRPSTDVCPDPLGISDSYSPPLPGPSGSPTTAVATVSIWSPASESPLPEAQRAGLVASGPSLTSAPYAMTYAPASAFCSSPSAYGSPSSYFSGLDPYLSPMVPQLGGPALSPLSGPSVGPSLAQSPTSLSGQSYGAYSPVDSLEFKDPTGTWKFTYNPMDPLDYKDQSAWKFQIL
# ELF4, sequence (Q99607 whole entry): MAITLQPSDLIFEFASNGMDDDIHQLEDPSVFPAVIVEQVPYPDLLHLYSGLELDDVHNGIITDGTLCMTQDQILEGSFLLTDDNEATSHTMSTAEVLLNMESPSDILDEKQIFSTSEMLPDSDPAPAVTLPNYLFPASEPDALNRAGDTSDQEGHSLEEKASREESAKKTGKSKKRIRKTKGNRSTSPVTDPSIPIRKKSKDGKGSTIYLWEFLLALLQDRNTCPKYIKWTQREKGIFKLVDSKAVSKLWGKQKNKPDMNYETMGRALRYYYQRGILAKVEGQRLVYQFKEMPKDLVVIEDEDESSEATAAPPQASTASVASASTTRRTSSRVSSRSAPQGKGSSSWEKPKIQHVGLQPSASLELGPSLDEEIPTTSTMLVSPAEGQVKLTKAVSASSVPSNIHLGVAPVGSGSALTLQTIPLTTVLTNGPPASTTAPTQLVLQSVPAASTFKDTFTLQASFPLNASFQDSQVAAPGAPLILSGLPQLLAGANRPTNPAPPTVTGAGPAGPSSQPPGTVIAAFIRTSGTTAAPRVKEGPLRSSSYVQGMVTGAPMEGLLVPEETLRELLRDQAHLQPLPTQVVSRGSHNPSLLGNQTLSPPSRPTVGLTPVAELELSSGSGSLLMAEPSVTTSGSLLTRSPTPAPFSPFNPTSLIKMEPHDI
# ETV6, sequence (P41212 whole entry): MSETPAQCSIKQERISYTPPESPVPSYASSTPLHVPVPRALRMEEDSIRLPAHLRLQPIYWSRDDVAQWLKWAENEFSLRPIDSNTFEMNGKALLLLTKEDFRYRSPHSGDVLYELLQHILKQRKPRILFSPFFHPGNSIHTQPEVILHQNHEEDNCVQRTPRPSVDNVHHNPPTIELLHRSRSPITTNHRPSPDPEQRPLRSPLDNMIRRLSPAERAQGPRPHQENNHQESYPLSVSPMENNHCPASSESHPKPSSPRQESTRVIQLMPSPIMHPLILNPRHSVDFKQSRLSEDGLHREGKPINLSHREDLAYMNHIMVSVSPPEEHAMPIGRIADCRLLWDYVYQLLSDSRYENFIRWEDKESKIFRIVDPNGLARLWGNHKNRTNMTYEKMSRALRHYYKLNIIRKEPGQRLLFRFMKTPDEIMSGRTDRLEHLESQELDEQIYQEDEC
# ETV5, sequence (P41161 whole entry): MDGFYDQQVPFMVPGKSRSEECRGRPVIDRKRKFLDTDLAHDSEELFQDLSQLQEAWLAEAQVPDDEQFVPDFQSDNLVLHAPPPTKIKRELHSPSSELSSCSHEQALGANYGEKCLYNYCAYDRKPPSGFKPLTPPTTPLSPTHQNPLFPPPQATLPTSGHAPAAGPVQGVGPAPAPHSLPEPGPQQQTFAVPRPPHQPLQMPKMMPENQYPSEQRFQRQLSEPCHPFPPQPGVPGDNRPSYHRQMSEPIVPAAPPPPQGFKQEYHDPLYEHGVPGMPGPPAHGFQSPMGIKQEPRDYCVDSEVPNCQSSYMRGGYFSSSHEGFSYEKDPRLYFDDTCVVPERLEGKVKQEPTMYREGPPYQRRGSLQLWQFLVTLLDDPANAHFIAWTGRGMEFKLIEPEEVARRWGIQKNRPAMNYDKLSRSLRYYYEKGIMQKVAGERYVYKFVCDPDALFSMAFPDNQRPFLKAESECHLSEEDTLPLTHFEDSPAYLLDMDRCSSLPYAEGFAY
sequence,measurement,setting,value
CTTGGT,binding signal,FEV,"1.33 fold enrichment (6-mer frequency, TF over GST control)"
same,binding signal,ETV5,"1.46 fold enrichment (6-mer frequency, TF over GST control)"
same,binding signal,HSF1,"1.18 fold enrichment (6-mer frequency, TF over GST control)"
same,binding signal,SPIC,"1.61 fold enrichment (6-mer frequency, TF over GST control)"
same,binding signal,ELF4,"1.58 fold enrichment (6-mer frequency, TF over GST control)"
same,binding signal,ELK4,"1.53 fold enrichment (6-mer frequency, TF over GST control)"
same,binding signal,ETV2,"1.53 fold enrichment (6-mer frequency, TF over GST control)"
same,binding signal,ELF3,"1.51 fold enrichment (6-mer frequency, TF over GST control)"
same,binding signal,CRX,"1.21 fold enrichment (6-mer frequency, TF over GST control)"
same,binding signal,ETV1,"1.53 fold enrichment (6-mer frequency, TF over GST control)"
same,binding signal,ERF,"1.34 fold enrichment (6-mer frequency, TF over GST control)"
same,binding signal,ETV3L,"1.47 fold enrichment (6-mer frequency, TF over GST control)"
same,binding signal,ETS2,"1.45 fold enrichment (6-mer frequency, TF over GST control)"
same,binding signal,SPDEF,"1.51 fold enrichment (6-mer frequency, TF over GST control)"
same,binding signal,ETV7,"1.49 fold enrichment (6-mer frequency, TF over GST control)"
same,binding signal,ELF5,"1.37 fold enrichment (6-mer frequency, TF over GST control)"
same,binding signal,ETV3,"1.34 fold enrichment (6-mer frequency, TF over GST control)"
same,binding signal,ETV6,"1.44 fold enrichment (6-mer frequency, TF over GST control)"
